# Rows were chosen to be rich in hits. Some 5.4% of all compounds tested hit in one or more screens of this group.
# VACV Venus inh – qHTS for Stage-Specific Inhibitors of Vaccinia Orthopoxvirus: Venus Reporter Primary qHTS. Vaccinia virus Venus reporter expression, fluorescence. Potency, µM (series often up to 36.5 µM), actives largely listed as inhibitors. 330,000 compounds, 0.46% hits; calls by dose curve; tested in A549 cells; further: nearly all actives have a fitted effect of over 30% in size
# VACV mCherry inh – qHTS for Stage-Specific Inhibitors of Vaccinia Orthopoxvirus: mCherry Reporter Primary qHTS. AID 720579, 2013. 310,000 compounds, 0.63% hits. Vaccinia virus mCherry reporter infection, fluorescence. Potency, µM (titrated, usually from 36.5 µM), actives largely listed as inhibitors; calls by dose curve; tested in A549 cells; further: nearly all actives have a fitted effect of over 35% in size
# LASV entry inh – qHTS for Inhibitors of binding or entry into cells for Lassa Virus. AID 540256, 2011. Lassa virus pseudotype entry inhibition, cell reporter. Potency, µM (titrated, usually from 37.9 µM), hits mostly inhibitors. 300,000 compounds, 1.2% hits; calls by dose curve; tested in HEK293 cells; further: nearly all actives have a fitted effect of over 50% in size
# Sm TGR block – qHTS Assay for the Inhibitors of Schistosoma Mansoni Peroxiredoxins | purified TGR, DTNB reduction, TNB absorbance 405 nm | 360,000 compounds, 3% hits | Potency, µM (series often up to 114 µM), most hits filed as inhibitors; active means well fitted inhibition curve with a large enough effect; inconclusive means small, poorly fitted or top-dose-only effect; inactive means no such curve, though single readings can be large or run the other way; further: nearly all actives have a fitted effect of over 60% in size
#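 First, TGR (20 nM dispensed) and NADPH were mixed with compound. Second, a 15 min room-temperature incubation followed. Third, further NADPH and then DTNB were added to start the reaction. Finally, TNB absorbance was monitored kinetically.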
# MARV entry inh – qHTS for inhibitors of binding or entry into cells for Marburg Virus. Marburg virus pseudotyped entry inhibition, cell reporter. Potency, µM (doses to about 37.8 µM), hits mostly inhibitors. 300,000 compounds, 1.8% hits. AID 540276, 2011; calls by dose curve; tested in HEK293 cells
# FMDV inh – High Throughput Screening for Foot and Mouth Disease Virus Antivirals | FMDV antiviral cell-based qHTS | Potency, µM (titrated, usually from 57.9 µM), hits mostly inhibitors | 410,000 compounds, 1.2% hits | AID 1159524, 2015; calls by dose curve; tested in HEK293T cells; further: read-out not given here; nearly all actives have a fitted effect of over 45% in size
# Numbers stand for hits; n = inactive; u = inconclusive; x = no result given; [ ] = another dose, or the depositor's remark.
SMILES,VACV Venus inh,VACV mCherry inh,LASV entry inh,Sm TGR block,MARV entry inh,FMDV inh
Cc1ccc(-c2ccc(CCC(=O)O)n2-c2cccc(C)c2C)cc1,n,n,u,22µM,n,n
CCOC(=O)c1cc(-c2ccccc2)n(CCC(=O)Nc2ccc(Cl)c(C(F)(F)F)c2)c1C,u,u,n,n,x,40µM
CC1Sc2ccc(S(=O)(=O)N3CCC(C(=O)Nc4cccc(Cl)c4)CC3)cc2NC1=O (centres undefined),u,u,u,n,u,20µM
CC(=O)Nc1ccc(C(=O)N/N=C/c2cc(Br)cc(Br)c2O)cc1,n,n,u,n,10µM,n
O=C(Nc1cccc(-c2nc3ccccc3o2)c1)c1ccc(-c2ccc(Br)cc2)o1,n,n,n,40µM,n,n
Cc1ccc(C)c(Cn2c(C3CC(=O)N(c4ccccc4C)C3)nc3ccccc32)c1 (centres undefined),n,n,n,n,u,n
CCCCCn1c(CCCNC(=O)c2ccc(Cl)cc2)nc2ccccc21,n,n,n,n,u,n
CCc1nc2cccnc2n1-c1ccc(CC(=O)O)cc1,n,n,n,n,u,n
CCC(C(=O)OCC(=O)c1c(N)n(CC(C)C)c(=O)n(C)c1=O)c1ccccc1 (centres undefined),u,u,u,n,n,39.8µM
COCCSc1nnc(NC(=O)c2ccc([N+](=O)[O-])cc2)s1,n,n,x,n,x,n
COCCNCCCOc1ccc(Cl)cc1Br,n,n,x,x,x,n
COc1ccc(-c2ccc(CCC(=O)O)n2-c2ccccc2C(F)(F)F)cc1,n,n,n,u,n,n
CC1=NN(Cc2cc(C(C)(C)C)c(O)c(C(C)(C)C)c2)C(=O)C1,x,x,x,n,x,n
O=c1c2ccccc2nnn1CSc1nnc(-c2cccs2)n1Cc1ccccc1,x,x,u,n,0.82µM,u
O=C(NC1CCN(Cc2ccccc2)CC1)c1ccc(S(=O)(=O)NCc2ccco2)cc1,n,u,n,n,3.55µM,n
O=C(CC1OCC2CCCN2C1=O)Nc1ccc([N+](=O)[O-])cc1 (centres undefined),n,n,n,25µM,u,n
CCOc1cc(Cn2c(-c3ccc(O)c(OCC)c3)nc3ccccc32)ccc1O,n,n,n,n,x,n
Cc1nn(-c2ccc(F)cc2)c(-n2cccc2)c1C(=O)N1CCN(c2ccccc2F)CC1,n,n,n,n,x,u
CC(=O)c1cccc(NC(=O)c2ccc3nc(C(C)C)oc3c2)c1,n[7.34 µM],n[7.34 µM],n,n,x,n
CN(CC1COCCO1)C(=O)c1cnn(-c2ncc3c(n2)-c2ccccc2CCC3)c1C1CC1 (centres undefined),n,n,x,x,x,n
C#CCn1c(S(=O)(=O)Cc2ccc(OC)cc2)nc(-c2ccccc2)c1-c1ccccc1,n,u,u,n,4.1µM,n
O=C(O)C1CCN(C(=O)CCc2ccccc2)CC1,n,n,u,n,n,n
CC(=O)c1ccc(-n2c(CCC(=O)O)ccc2-c2cccs2)cc1,n,n,n,0.89µM,n,n
COc1cc(/C=C/C(=O)CC(=O)/C=C/c2ccc(O)c(OC)c2)ccc1O,n,n,18µM,u,u,u
O=C1NC(=O)N(CCc2ccc(F)cc2)C(=O)/C1=C/c1cccs1,n,n,n,u,n,u
SMILES,VACV Venus inh,VACV mCherry inh,LASV entry inh,Sm TGR block,MARV entry inh,FMDV inh
COCc1nn2cc(-c3ccc(C)cc3)nc2s1,n,n,n,n,u,n
CC(=O)c1c(C)[nH]c(C(=O)CSc2nnc(-c3ccco3)n2Cc2ccccc2)c1C,x,x,u,40µM,n,n
CCOC(=O)C1=C(C)C(c2cccc(Oc3ccccc3)c2)NC(=S)N1 (centres undefined),n,n,8.9µM,n,u,28µM
OCCNCCCOc1ccc(Cl)cc1Br,x,x,n,n,20.6µM,n
CCC(=O)Nc1ccc(NC(=S)NC(=O)/C=C/c2ccco2)cc1,n,n,n,28µM,u,n
COc1cccc(CN2C(=O)NC(C)(C3CCN(Cc4cccc(O)c4)CC3)C2=O)c1OC (centres undefined),n,n,x,x,x,n
CCOC(=O)CSC1=C(C#N)[C@H](c2ccc3c(c2)OCO3)CC(=O)N1,x,x,x,x,16µM,x
CCOc1ccc(C(=O)c2cn(CC(=O)Nc3ccc(F)cc3)c3cc4c(cc3c2=O)OCCO4)cc1,n,n,n,n,n,n
COC(=O)CCC(=O)OC1(C)C(=O)C2=CN(CCc3ccccn3)C(c3ccc(OC)cc3)=CC2=C(Br)C1=O (centres undefined),n,n,x,x,x,n
Cc1nc2cc(NC(=O)[C@@H]3C[C@@H](Sc4ccccn4)CN3Cc3cccc(F)c3)ccc2s1,n,n,x,x,x,n
NS(=O)(=O)c1ccc(NC(=O)COC(=O)c2ccc([N+](=O)[O-])s2)cc1,n,n,x,25.1µM,x,n
O=[N+]([O-])c1ccc(NC(=S)NCCc2ccccc2)cc1,u,n,u,n,u,n
CCCN1C(=O)C(C#N)C(C)=CC1C (centres undefined),x,x,x,x,n,x
COc1ccc(CN2CCC3(CCC(CNC(=O)c4ccco4)O3)CC2)c(OC)c1C (centres undefined),n,n,x,x,x,n
COc1ccc(C(=O)NC(=S)Nc2ccc(S(=O)(=O)Nc3cc(C)on3)cc2)cc1OC,n,n,n,17.8µM,n,n
COc1cc2c(cc1OC)C(COc1ccc3c(C)cc(=O)oc3c1)N(C(=O)c1ccc(C)cc1)CC2 (centres undefined),n,n,n,n,u,n
COc1cc(-c2cccc(Cl)c2)cc2c1OCCN(C(=O)CCn1ccc(C)n1)C2,n,n,x,x,x,n
Cc1ccc(-c2nc(-c3ccccc3)no2)cc1,n,n,u,n,u,11.2µM
O=C(CC1N=C2c3ccccc3N=C(SCc3ccccc3F)N2C1=O)NCc1ccc2c(c1)OCO2 (centres undefined),n,n,n,n,x,n
c1ccc(Cn2ncc3c(N4CCN(C(c5ccccc5)c5ccccc5)CC4)ncnc32)cc1,n,n,u,45µM,u,u
CCN(C(=O)Cn1nc(Cc2cccnc2)c2ccccc2c1=O)c1cc(C)ccc1C,n,n,n,n,n,n
Cc1noc(C)c1S(=O)(=O)NCCc1csc2nc(-c3ccc(Cl)cc3)nn12,n,n,n,n,x,n
COc1ccccc1C1CN(CCNC(=O)c2ccc3c(c2)OCCO3)Cc2ccccc2O1 (centres undefined),n,n,x,x,x,n
CC1CCCCN1Cc1c(O)ccc2c(=O)c(-c3nc4ccccc4s3)c(N)oc12 (centres undefined),n,n,u,n,2.5µM,u
COc1ccc(Br)cc1CNC(=O)C(C)n1nc(C)n2c(cc3occc32)c1=O (centres undefined),n,n,x,n,n,n
C=CCOC(=O)C1=C(C)NC(SCC(=O)NC(=O)OCC)=C(C#N)C1c1cccnc1 (centres undefined),n,n,n,40µM,n,n
O=C(O)c1ccccc1NC(c1ccccc1)c1ccc2cccnc2c1O (centres undefined),u,8.9µM,u,x,u,u

# Compound activity from PubChem BioAssay.
